Shiga inhibitor = blocks Shiga toxin action in Vero cells; Vero cells, Shiga toxin protein synthesis inhibition reporter; inhibition, % at 38.7 µM; hit rate 9.2% among 290,000; AID 2315; in the data active = inhibition mostly above about 28%, no sharp cut-off; inactive = mostly below about 43%
Pf growth 96h = P. falciparum growth inhibition at 96 hour, primary screen for plastid delayed-death inhibitors | P. falciparum luciferase reporter growth, 96 h | Potency, µM (top dose mostly 28.7 µM), most hits filed as inhibitors | hit rate 6.9% among 320,000 | AID 504834
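Infected RBCs, 2% Hct / 0.05% parasitemia final; luciferase-reporter P. falciparum; cpd 96 h, 37 C, 5% CO2; luciferase detection reagent; luminescence.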
NS1 inh = inhibitors of influenza NS1 protein function. Potency, µM (highest dose often 46.1 µM). hit rate 0.4% among 270,000; calls by dose curve; also: actives are rising curves; nearly all actives have a fitted effect of over 50% in size
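S. cerevisiae expressing influenza A NS1, grown in glucose, washed, then diluted 1:100 into pH 6.0 -URA galactose medium with 23 nl compound. Growth recovery read as OD600; NS1-free strain serves as control.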
CHX counter = affects cycloheximide protein synthesis inhibition readout, counter-screen | hit rate 12% among 300,000 | max response, % | cell reporter, cycloheximide protein synthesis inhibition counterscreen; in the data active = max response mostly above about 13%, no sharp cut-off; inactive = mostly below about 14%; also: read at 38.3 µM for the half of the compounds with a filed dose
Pf growth 48h = P. falciparum growth inhibition at 48 hours (one generation). P. falciparum luciferase growth in erythrocytes, 48 h. Potency, µM (titrated, usually from 28.7 µM), actives largely listed as inhibitors. hit rate 5.9% among 310,000. AID 504832
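Here the parasites carry a stable luciferase gene and grow inside erythrocytes in Albumax-based RPMI medium with compound for one erythrocytic cycle. Activity is scored as loss of luminescent signal.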
Giardia FBPA inh = blocks Giardia fructose-bisphosphate aldolase activity; purified Giardia FBPA; Potency, µM (titrated, usually from 59.6 µM), most hits filed as inhibitors; hit rate 0.71% among 290,000; AID 2451; also: nearly all actives have a fitted effect of over 55% in size
Target sequence (A8B2U2 whole entry, looked up): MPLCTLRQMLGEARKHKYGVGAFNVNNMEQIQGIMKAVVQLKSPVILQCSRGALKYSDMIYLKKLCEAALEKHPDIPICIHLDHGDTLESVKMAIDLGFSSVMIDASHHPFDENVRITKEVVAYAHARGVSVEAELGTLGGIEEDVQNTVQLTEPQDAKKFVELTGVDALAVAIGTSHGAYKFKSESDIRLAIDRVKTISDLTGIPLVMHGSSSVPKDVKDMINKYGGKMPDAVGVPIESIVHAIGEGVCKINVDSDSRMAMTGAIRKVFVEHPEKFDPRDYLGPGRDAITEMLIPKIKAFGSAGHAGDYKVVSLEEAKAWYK
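40 nM FBPA preincubated 10 min at RT with compound (up to 57.5 uM final), then substrate plus GAPDH/TPI/NAD/arsenate coupling and diaphorase/resazurin added. Fluorescence read after 20 min at RT, 525/598 nm.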
Numbers stand for hits; – = inactive; ? = inconclusive; · = not tested or not shown; [ ] = dose if it differs, or a comment. The list is not random: actives were taken first. Their share in the collection is about 21%. Unless noted, calls follow the shape of the dose curve; as a rule, active = well fitted curve in the direction sought with a large enough effect; inconclusive = small, poorly fitted or top-dose-only effect, or another doubt; inactive = no such curve, though single readings can be large; an effect the other way counts as inactive or inconclusive.

SMILES | Shiga inhibitor | Pf growth 96h | NS1 inh | CHX counter | Pf growth 48h | Giardia FBPA inh
c1ccc(-n2ncc3c2ncn2nnnc32)cc1 | – | ? | – | – | · | –
CCCCNC(=O)c1cn(CC(C)C)c(=O)c2c1c1ccccc1n2C | – | – | ? | – | ? | –
CC(=O)c1cccc(S(=O)(=O)NC2CCCCCC2)c1 | – | – | – | – | – | –
CCOC(=O)C1=C(C)NC2=C(C(=O)CCC2)C1c1cc(OC)ccc1OC (centres undefined) | – | · | – | – | – | –
N#CCCN(C(=O)COC(=O)CCc1c[nH]c2ccccc12)c1ccccc1 | · | – | · | · | – | ·
COc1ccc(CNC(=O)CCCc2ccccc2)cc1 | – | ? | – | – | – | –
Cc1ccc(C(=O)NC2CCCc3ccccc32)o1 (centres undefined) | – | ? | – | – | – | –
Cc1cccc2sc(NC(=O)CSc3nc4ccccc4o3)nc12 | – | · | – | – | – | –
CCOc1ccc(CNC(=O)CCS(=O)(=O)c2ccc3c(c2)NC(=O)CO3)cc1OC | – | – | – | – | – | –
CCOc1ccc(-c2cc(C(=O)N/N=C/c3cccnc3)c3ccccc3n2)cc1 | 62.5 | ? | – | 26.2 | – | ·
COc1ccc(-c2cc(=O)oc3cc(OC(C)C(=O)NCCCn4ccnc4)ccc23)cc1 (centres undefined) | – | ? | – | – | ? | –
O=C(c1cc2ccccc2o1)N1CCCC1 | – | – | – | – | – | –
Clc1ccccc1OCCn1cnc2ccccc21 | 72 | ? | – | 31 | – | –
CC(=O)c1cc2c(=O)c3cc(C)ccc3oc2nc1C | 121 | – | – | 30 | – | –
CCN(CC)CCn1c2ccccc2c2cnc(N)c(C#N)c21 | – | 2.6µM | – | – | 2.6µM | –
O=C(COc1ccc([N+](=O)[O-])cc1)Nc1nc(-c2ccccn2)cs1 | · | 6.57µM | · | · | 9.28µM | ·
Fc1cccc(C2NN=C(c3ccccc3)S2)c1 (centres undefined) | 112 | – | – | 73 | – | –
COc1ccc(Nc2nc(Cl)nc(Nc3ccc(OC)cc3)n2)cc1 | – | – | · | – | – | –
Cc1cc(=O)n2nc(N3CCC(C(=O)NCc4cccc(Br)c4)CC3)sc2n1 | – | ? | – | – | ? | ·
CC(=O)c1ccccc1NC(=O)COC(=O)C1=NN(c2ccccc2)C(=O)CC1 | · | – | · | · | – | ·
CC1CCCC(C)N1C(=O)CSc1nc2ccccc2s1 (centres undefined) | 126 | · | – | 35 | – | –
Cc1c(C(=O)N2CCC[C@H]2C(N)=O)oc2c(F)cccc12 | – | – | – | 29 | – | –
Cc1cccc2sc(NNC(=O)c3ccc(S(=O)(=O)N4CC(C)CC(C)C4)cc3)nc12 (centres undefined) | – | 2.9µM | – | – | ? | ?
CN1CC=C(c2c[nH]c3ccccc23)CC1 | – | – | ? | – | 2.6µM | –
Cc1cc2ccc(=O)oc2cc1OC[C@@H](O)C(C)(C)O | · | · | · | · | · | –
SMILES | Shiga inhibitor | Pf growth 96h | NS1 inh | CHX counter | Pf growth 48h | Giardia FBPA inh
CCCCn1c(N)c(N(CC)C(=O)C2=COCCO2)c(=O)[nH]c1=O | · | – | · | · | – | ·
CC(=O)c1cccc(NC(=O)C(CC(C)C)NC(=O)C2CCCCC2)c1 (centres undefined) | – | – | · | – | 5.86µM | –
COC(=O)c1ccc(COc2ccccc2/C=N/NC(=O)c2cccnc2)cc1 | – | – | · | 27.5 | – | –
CCc1cc(OCCOCCN(C)C)ccc1Cl | – | – | – | – | – | –
Cc1c(C(=O)N2CCOCC2)c(S(=O)(=O)Nc2ccc(C(C)C)cc2)c(C)n1C | – | 10.4µM | – | – | – | –
CCn1nc(C)c(/C=N/NC(=O)CSc2ccccn2)c1C | 63 | – | – | 32 | – | –
CCOC(=O)Cn1nnc(-c2cccc(OC)c2)n1 | 108.8 | · | – | 42.7 | – | –
O=C(NCc1ccco1)c1nc2ccccc2s1 | 77 | · | – | 23 | – | –
CC(n1cnnn1)C12CC3CC(CC(C3)C1)C2 (centres undefined) | – | 1.7µM | – | – | ? | –
O=C(NCCc1c[nH]c2ccccc12)c1cnc2sccn2c1=O | 84 | – | – | 34 | · | –
O=C(Nc1cccc(S(=O)(=O)NC2=NCCC2)c1)c1cc(Cl)ccc1[N+](=O)[O-] | · | – | · | · | ? | ·
Cc1nc(NC(=O)c2ccc3c(c2)OCO3)ccc1Br | 55.4 | – | – | 46.0 | – | –
CCO[C@@H]1OC(C(=O)N2CCN(Cc3ccccc3)CC2)=C[C@H](c2ccc(C(F)(F)F)cc2)[C@H]1CCCO | – | 15µM | – | – | ? | –
Cn1cnc(S(=O)(=O)NCc2ccc(Br)cc2)c1 | – | ? | – | – | – | –
O=C(O)/C=C\c1c2ccc(=O)c(O)c-2oc2c(O)c(O)ccc12 | · | · | – | · | · | ·
CSc1ccccc1NC(=O)c1cnccn1 | – | – | – | 21 | – | –
COC(=O)c1cc(C(=O)NCc2ccccc2)c(=O)[nH]c1C | – | ? | – | – | – | –
CCc1ccc(NC(=O)CSc2nnc(Cc3cccn3C)n2-c2ccc(OC)cc2)cc1 | – | 8.28µM | – | – | ? | –
NC(=O)C1CCCN(C(=O)CCc2nnc(C3(c4ccc(Cl)cc4)CCC3)o2)C1 (centres undefined) | – | ? | – | – | ? | ·
CCc1cccc(C)c1NC(=O)CSc1nnc(C)o1 | – | – | – | – | – | ·
COc1ccc(CC(=O)Nc2cc(S(=O)(=O)N3CCOCC3)ccc2N2CCOCC2)cc1 | – | ? | · | – | ? | –
CNS(=O)(=O)c1cnccc1N1CCN(c2cccc(Cl)c2)CC1 | – | ? | – | – | ? | –
CCNC(=O)CON=C1c2ccccc2-c2ccccc21 | – | – | – | – | – | –
Cc1cccc(CSCc2ccc(C(=O)NC(C)C)o2)c1 | – | 3.7µM | – | – | –[0.00184 µM] | –
COc1cc([N+](=O)[O-])ccc1NC(=O)CCCOc1cccc(C)c1C | – | 2.9µM | – | – | – | –
SMILES | Shiga inhibitor | Pf growth 96h | NS1 inh | CHX counter | Pf growth 48h | Giardia FBPA inh
O=[N+]([O-])c1cccc(/C=N/Nc2nc(C(Cl)(Cl)Cl)nc3ccccc23)c1 | – | ? | – | – | 1.04µM | ?
Nc1nc2ncc(-c3ccsc3)c(N)n2n1 | – | – | · | – | – | –
Cc1ccc(CNS(=O)(=O)c2ccccc2[N+](=O)[O-])cc1 | – | – | – | 29 | – | –
CN(CC(=O)NCc1ccc(F)cc1)S(=O)(=O)c1ccc(Br)s1 | – | – | – | – | – | –
CC(C)(C)c1ccc(C(CC(=O)O)NC(=O)c2ccccc2F)cc1 (centres undefined) | – | – | · | – | – | –
COc1ccc2nc(NCCCO)[nH]c2c1 | – | – | – | – | – | –
CC(=O)Nc1ccc(NC(=O)CSc2nnc(NC(=O)C3CC(=O)N(c4ccc(F)cc4)C3)s2)cc1 (centres undefined) | – | ? | – | – | – | ·
CCCCCn1c(N)c(C(=O)NCCN2CCOCC2)c2nc3ccccc3nc21 | – | ? | – | – | ? | –
Cc1ccc(NC(=O)c2cccc(S(=O)(=O)N(C)c3ccccc3)c2)cc1S(=O)(=O)N1CCOCC1 | – | 12µM | ? | – | ? | –
O=C(c1ccccc1)n1c(=S)nc2ccccn21 | 97 | –[5.75 µM] | – | 52 | – | –
